Assay results as given in PubChem BioAssay (NCI).
The panel holds about 83,000 compounds, 20% with a hit somewhere; the sample as a whole holds those more often.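 Compound tested at a single concentration for 48 hours in 96-well plates; a percent growth value below 10 was scored as active.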 Calls of active or inactive are those of the source.

What follows are compounds tested on NCI-H460 lung (assay: NCI-60 one-dose screen, 48 h (100 = growth as untreated, 0 = no growth, -100 = all killed)). Details: 10 µM unless noted.
Procedure: Growth inhibition of the NCI-H460 human Non-Small Cell Lung tumor cell line is measured as a screen for anti-cancer activity. Cells are grown in 96 well plates and exposed to the test compound for 48 hours. Compounds are tested at a single concentration, which is 10^-5 M for most compounds. The reported endpoint is percent growth (GI% or GIPRCNT), where numbers from 0 - 100% represent growth inhibition, and numbers from -100% - 0 represent cell death. For example, a value of 40 represents 60% growth inhibition. A value of 0 means no net growth occurred over the course of the experiment. A value of -40 indicates 40% of cells at the beginning of the experiment died by the end of the experiment. A value of -100 means all cells are dead at the end of the experiment.
NCI-60 Human Tumor Cell Lines Screen was performed using the standard one-dose NCI protocol, which is described in more detail at https://dtp.cancer.gov/discovery_development/nci-60/default.htm.
Compounds with GIPRCNT values below 10 were considered active. Activity score was based on GIPRCNT using the following formula: […]
Score is 0 for GIPRCNT values of 100 or above, 50 for GIPRCNT values of 0, and 100 for GIPRCNT values of -100.

Row | Compound | growth
1 | CCCCCn1c(=N)n(CC(O)COc2cccc(C)c2)c2ccccc21 (stereo not given) | 0.388% (active)
2 | COc1ncc(F)c(OC)n1 | 108% (inactive)
3 | C[C@]1(CO)C[C@@H](O)C[C@]2(C)[C@@H]1CC[C@@]13C[C@@H]4[C@@H](C[C@H]12)[C@]4(C)C3 | 104% (inactive)
4 | O=C(COc1ccc(/C=C2\CSc3ccccc3C2=O)cc1)c1ccc(Cl)cc1 | 115% (inactive)
5 | Cc1cccc2c(=O)c3c(sc12)c(NCCNCCO)nc1ccccc13 | 9.95% (active)
6 | O=C(Nc1nc2ccccc2[nH]1)C(=O)Nc1nc2ccccc2[nH]1 | 98.5% (inactive)
7 | ONc1nc(NO)c2[nH]cnc2n1 | 86.7% (inactive)
8 | COC(=O)c1c2c(c(C)[n+]([O-])c1C)C(=O)C=C(NCc1ccc(Cl)cc1)C2=O | 0.382% (active)
9 | COc1ccc(-c2nc3sc(C)nn3c2-c2nc3cc(C)c(C)cc3[nH]2)cc1 | 99.9% (inactive)
10 | COc1cc(C2CC(=O)Nc3c2ccc2ccccc32)cc(Br)c1OC (stereo not given) | 3.08% (active)
11 | Clc1ccc(Nc2nc(Nc3ccccc3)nc(Nc3ccc(-c4cc(-c5ccc(Cl)cc5)on4)cc3)n2)cc1 | 7.19% (active)
12 | COc1ccc(-n2c(SCc3cc(OC)c(OC)c(OC)c3)nc3ccc(C)cc3c2=O)c(OC)c1 | 4.59% (active)
13 | CC[Si](CC)(CC)OC1[C@@H](O[Si](CC)(CC)CC)[C@@H](CNC(=O)NC)O[C@H]1n1cnc2c(NC(=O)Nc3ccccc3)ncnc21 (stereo not given in full) | 24.8% (inactive)
14 | O=[N+]([O-])c1ccc2nc(N/N=C/c3ccc(O)cc3)sc2c1 | 48.5% (inactive)
15 | COc1c(O)c2c3c(c1OC)-c1ccccc1CC3N(S(=O)(=O)c1ccc(C)cc1)CC2 (stereo not given) | 23.3% (inactive)
16 | Cc1ccc(C)c2c1sc1nc3nc4sc5ccccc5n4c(=N)c3c(=O)n12 | 95.5% (inactive)
17 | CCC(C)[C@H]1O[C@]2(CC[C@@H]1C)C[C@@H]1C[C@@H](C/C=C(\C)[C@@H](OC3C[C@H](OC)C(O[C@H]4C[C@H](OC)[C@@H](O)[C@H](C)O4)[C@H](C)O3)[C@@H](C)/C=C/C=C3\CO[C@@H]4[C@H](O)C(C)=C[C@@H](C(=O)O1)[C@]34O)O2 (stereo not given in full) | 3.02% (active)
18 | COCCOC1=C(Cl)C(=O)c2ccccc2C1=O | 14.3% (inactive)
19 | CCOC(=O)c1c(Cl)c2c(n1Cc1cc(OC)cc(OC)c1)-c1oncc1CCC2 | 12.8% (inactive)
20 | O=S(=O)(Nc1ncccn1)c1ccc(Nc2ccc3nnc(-c4ccncc4)n3n2)cc1 | 96.4% (inactive)

Row | Compound | growth
21 | CCC(C)Oc1cc(/C=N/NC(=O)c2cnn3c2NC(c2ccccc2)C3)ccc1OC (stereo not given) | 11.5% (inactive)
22 | COc1cccc(C2CC(=O)Nc3cc4c(cc32)OCO4)c1OC (stereo not given) | 102% (inactive)
23 | Cc1ccccc1-n1nnc(C(=O)Nc2nc(-c3ccccc3)c(-c3ccccc3)s2)c1C | 73.2% [50 µM] (inactive)
24 | O=C1C(Cl)=C(NCCCN2CCOCC2)C(=O)c2ccccc21 | 99.2% (inactive)
25 | Cc1c(NCC(=O)Nc2nc3ccccc3[nH]2)c(=O)n(-c2ccccc2)n1C | 99.6% (inactive)
26 | CC(C)(C)[Si](C)(C)OC1[C@@H](O[Si](C)(C)C(C)(C)C)[C@@H](CNC(=O)NC(=O)C(F)(F)F)O[C@H]1n1cnc2c(NC(=O)Nc3ccccc3)ncnc21 (stereo not given in full) | 36.1% (inactive)
27 | O=C1NC(=S)S/C1=C\c1cccc([N+](=O)[O-])c1 | 104% (inactive)
28 | COc1ccc(-c2csc3c2-n2cccc2C3=O)cc1O | 1.57% (active)
29 | FC(F)(F)c1ccc2c(c1)n1cnnc1c1nncn21 | 110% (inactive)
30 | Clc1cccc(Cl)c1Nc1ccc2nnc(-c3ccncc3)n2n1 | 106% (inactive)
31 | NC(=O)c1cc(I)ccc1NC(=O)COc1ccccc1 | 6.3% (active)
32 | O/N=C/c1cccs1 | 108% (inactive)
33 | NC(=S)N/N=C1\c2ccccc2-c2c(F)c(F)c(F)c(F)c21 | 76.6% (inactive)
34 | O=C1C(OCCOc2ccccc2)=C(OCCOc2ccccc2)C(=O)c2ccccc21 | -26% (active)
35 | O=C1c2ccccc2-c2cn(Cc3ccccc3)c3cccc(c23)C1c1cccnc1 (stereo not given) | 23.2% (inactive)
36 | Cn1c2ccc(Cl)cc2c2nn(C(=O)c3ccccc3)c(=O)nc21 | 105% (inactive)
37 | O=C1/C(=C/c2ccc(Cl)cc2)N=C(c2ccccc2)N1CCc1cccs1 | 23.3% (inactive)
38 | COc1nc2c(cc1S(=O)(=O)c1ccccc1)CCc1c-2cnn1-c1ccccc1 | 77.5% (inactive)
39 | Cc1nc2cc(Nc3nc(N4CCCCC4)nc(N4CCOCC4)n3)ccc2n1Cc1ccccc1 | 4.87% (active)
40 | COC(=O)C1C2CC3c4[nH]c5cc(OC)ccc5c4CCN3CC2CC(OC2CCCCO2)C1OC (stereo not given) | 107% (inactive)
